# Measurements as given in PubChem BioAssay (NCI).
# Values joined by “and” are separate entries in the source; they are usually repeats but may differ in a detail not shown here. Identical values can stand only once. The panel holds about 79,000 compounds, 15% with a hit somewhere; the sample as a whole holds those more often. Some structures have more than one record in an assay (separate samples or runs), and their calls can disagree. Active and inactive are the calls of the source. No stated cut-off is given here; in the data, active means growth inhibition above about 70%; inactive means the rest.
# What was measured:
# [1] = NCI Yeast Anticancer Drug Screen. Data for the rad50 strain (AID 155);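 further: 0% = growth of vehicle-only cultures of the same strain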; details: S. cerevisiae rad50 strain growth inhibition, stronger effect = higher value
# Outline: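 Cells are treated with compound, grown, and their growth is then scored against vehicle-only cultures of the same repair-deficient yeast strain.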
# [2] = NCI Yeast Anticancer Drug Screen. Data for the mec2-1 strain (AID 157); details: S. cerevisiae mec2-1 strain, stronger effect = higher value
# Outline: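 Vehicle-treated cultures served as reference for growth inhibition of compound-exposed mec2-1 yeast.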
# [3] = NCI Yeast Anticancer Drug Screen. Data for the sgs1 mgt1 strain (AID 161);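 further: 0% = growth of cultures given vehicle only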; details: S. cerevisiae sgs1 mgt1 strain, stronger effect = higher value
# Outline: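 Mutant yeast exposed to compound; growth scored against vehicle-only wells.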
# [4] = NCI Yeast Anticancer Drug Screen. Data for the cln2 rad14 strain (AID 165);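 further: 0% = growth equal to vehicle treated cultures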; details: S. cerevisiae cln2 rad14 strain, stronger effect = higher value
# Outline: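 Each compound was tested on cln2 rad14 yeast. Inhibition of growth was calculated against vehicle-exposed controls.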
# [5] = NCI Yeast Anticancer Drug Screen. Data for the bub3 strain (AID 167); details: S. cerevisiae bub3 mutant strain, stronger effect = higher value
# Outline: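 Part of a panel of yeast mutants defective in DNA damage repair or cell cycle regulation. Each strain is grown with compound, and inhibition is calculated relative to solvent-treated cultures.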
# [6] = NCI Yeast Anticancer Drug Screen. Data for the mlh1 rad18 strain (AID 175); details: S. cerevisiae mlh1 rad18 strain growth inhibition, stronger effect = higher value
# Outline: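 Vehicle-treated cultures served as the reference for growth inhibition in a yeast strain carrying DNA damage repair alterations exposed to each compound.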
# [7] = NCI Yeast Anticancer Drug Screen. Data for the wt1 strain (AID 149);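 further: 0% = growth of vehicle-treated wt1 cultures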; details: S. cerevisiae wt1 strain (SPY 50644) growth inhibition, stronger effect = higher value
# Outline: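 The wt1 strain was treated with compounds, and growth was compared with vehicle-treated cultures to give inhibition.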
# [8] = NCI Yeast Anticancer Drug Screen. Data for the rad14 strain (AID 159);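 further: 0% = growth of vehicle-treated control cultures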; details: S. cerevisiae rad14 strain growth inhibition, stronger effect = higher value
# Outline: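 Readout: yeast growth inhibition, referenced to vehicle-only cultures. Strain bears a defined alteration in DNA damage repair.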
# [9] = NCI Yeast Anticancer Drug Screen. Data for the CLN2oe strain (AID 163);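 further: 0% = growth of vehicle-only control cultures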; details: S. cerevisiae CLN2oe strain, stronger effect = higher value
# Outline: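 Inhibition relative to vehicle-treated yeast is reported. Cells: strain with genetic alteration in cell-cycle control, grown with compound.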
# [10] = NCI Yeast Anticancer Drug Screen. Data for the wt2 strain (AID 169);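 further: 0% = growth of vehicle-treated yeast cultures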; details: S. cerevisiae wt2 strain growth inhibition, stronger effect = higher value
# Outline: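 Inhibition of yeast growth was determined after compound treatment, normalised to controls receiving only vehicle.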
# [11] = NCI Yeast Anticancer Drug Screen. Data for the mlh1 strain (AID 171);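 further: 0% = growth of vehicle-treated control cultures of the same strain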; details: S. cerevisiae mlh1 strain growth inhibition, stronger effect = higher value
# Outline: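 Vehicle-normalised growth inhibition of a repair- or checkpoint-altered yeast strain following compound treatment.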
# [12] = NCI Yeast Anticancer Drug Screen. Data for the sgs1 strain (AID 173);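 further: 0% = growth of vehicle-only control cultures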; details: S. cerevisiae sgs1 mutant, stronger effect = higher value
# Outline: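 Screen format: yeast with repair or checkpoint alterations, compound exposure, growth read relative to vehicle.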
# [13] = at 5.0 µM (retest, dose inferred, filed as 0.5)
# [14] = at 50.0 µM (retest, dose inferred, filed as 5.0)
smiles,measurement,setting,value
C[n+]1ccccc1-c1nc(-c2cccc[n+]2C)nc(-c2cccc[n+]2C)n1,growth inhibition,[1]; [13],37% (inactive)
same,growth inhibition,[1]; [14],75% (active)
same,growth inhibition,[1]; at 50.0 µM,56.6% (inactive)
same,growth inhibition,[2]; [13],46% (inactive)
same,growth inhibition,[2]; [14],57% (inactive)
same,growth inhibition,[2]; at 50.0 µM,49.6% (inactive)
same,growth inhibition,[3]; [13],23% (inactive)
same,growth inhibition,[3]; [14],69% (inactive)
same,growth inhibition,[3]; at 50.0 µM,79.6% (active)
same,growth inhibition,[4]; [13],14% (inactive)
same,growth inhibition,[4]; [14],51% (inactive)
same,growth inhibition,[4]; at 50.0 µM,21.9% (inactive)
same,growth inhibition,[5]; [13],19% (inactive)
same,growth inhibition,[5]; [14],73% (active)
same,growth inhibition,[5]; at 50.0 µM,44.9% (inactive)
C/C(=N\N=C(/[Se])N1CC2CCC(CC2)C1)c1ccccn1,growth inhibition,[1]; [13],62% (inactive)
same,growth inhibition,[1]; [14],79% (active)
same,growth inhibition,[1]; at 50.0 µM,87.5% (active)
same,growth inhibition,[2]; [13],40% (inactive)
same,growth inhibition,[2]; [14],80% (active)
same,growth inhibition,[2]; at 50.0 µM,90.2% (active)
same,growth inhibition,[3]; [13],53% (inactive)
same,growth inhibition,[3]; [14],73% (active)
same,growth inhibition,[3]; at 50.0 µM,89.5% (active)
same,growth inhibition,[4]; [13],32% (inactive)
same,growth inhibition,[4]; [14],65% (inactive)
same,growth inhibition,[4]; at 50.0 µM,85.2% (active)
same,growth inhibition,[5]; [13],51% (inactive)
same,growth inhibition,[5]; [14],81% (active)
same,growth inhibition,[5]; at 50.0 µM,90.3% (active)
same,growth inhibition,[6]; [13],64% (inactive)
same,growth inhibition,[6]; [14],84% (active)
COc1ccc(OC)c(/C=C/[N+](=O)[O-])c1,growth inhibition,[7]; at 1.2 µM,-6% (inactive)
same,growth inhibition,[7]; at 3.7 µM,-7% (inactive)
same,growth inhibition,[7]; at 11.0 µM,-9% (inactive)
same,growth inhibition,[7]; at 33.0 µM,7% (inactive)
same,growth inhibition,[7]; at 100.0 µM,71% (active)
same,growth inhibition,[1]; at 1.2 µM,11% (inactive)
same,growth inhibition,[1]; at 3.7 µM,21% (inactive)
same,growth inhibition,[1]; [13],-83% (inactive) and 19% (inactive)
same,growth inhibition,[1]; at 11.0 µM,48% (inactive)
same,growth inhibition,[1]; at 33.0 µM,86% (active)
same,growth inhibition,[1]; [14],86% (active) and 95% (active)
same,growth inhibition,[1]; at 50.0 µM,99.4% (active)
same,growth inhibition,[1]; at 100.0 µM,99% (active)
same,growth inhibition,[2]; at 1.2 µM,1% (inactive)
same,growth inhibition,[2]; at 3.7 µM,2% (inactive)
same,growth inhibition,[2]; [13],-46% (inactive) and 9% (inactive)
same,growth inhibition,[2]; at 11.0 µM,7% (inactive)
same,growth inhibition,[2]; at 33.0 µM,30% (inactive)
same,growth inhibition,[2]; [14],-38% (inactive) and 97% (active)
same,growth inhibition,[2]; at 50.0 µM,99.7% (active) and 98.8% (active)
same,growth inhibition,[2]; at 100.0 µM,99% (active)
same,growth inhibition,[8]; at 1.2 µM,5% (inactive)
same,growth inhibition,[8]; at 3.7 µM,7% (inactive)
same,growth inhibition,[8]; at 11.0 µM,15% (inactive)
same,growth inhibition,[8]; at 33.0 µM,39% (inactive)
same,growth inhibition,[8]; at 100.0 µM,100% (active)
same,growth inhibition,[3]; [13],-53% (inactive) and 12% (inactive)
same,growth inhibition,[3]; [14],1% (inactive) and 64% (inactive)
same,growth inhibition,[3]; at 50.0 µM,91.3% (active) and 99% (active)
same,growth inhibition,[9]; at 1.2 µM,6% (inactive)
same,growth inhibition,[9]; at 3.7 µM,9% (inactive)
same,growth inhibition,[9]; at 11.0 µM,13% (inactive)
same,growth inhibition,[9]; at 33.0 µM,37% (inactive)
same,growth inhibition,[9]; at 100.0 µM,95% (active)
same,growth inhibition,[4]; [13],-60% (inactive) and 2% (inactive)
same,growth inhibition,[4]; [14],-45% (inactive) and 76% (active)
same,growth inhibition,[4]; at 50.0 µM,98.8% (active) and 98.4% (active)
same,growth inhibition,[5]; at 1.2 µM,0% (inactive)
same,growth inhibition,[5]; at 3.7 µM,6% (inactive)
same,growth inhibition,[5]; [13],-57% (inactive) and 35% (inactive)
same,growth inhibition,[5]; at 11.0 µM,13% (inactive)
same,growth inhibition,[5]; at 33.0 µM,25% (inactive)
same,growth inhibition,[5]; [14],-33% (inactive) and 79% (active)
same,growth inhibition,[5]; at 50.0 µM,99% (active)
same,growth inhibition,[5]; at 100.0 µM,99% (active)
same,growth inhibition,[10]; at 1.2 µM,0% (inactive)
same,growth inhibition,[10]; at 3.7 µM,-1% (inactive)
same,growth inhibition,[10]; at 11.0 µM,-2% (inactive)
same,growth inhibition,[10]; at 33.0 µM,15% (inactive)
same,growth inhibition,[10]; at 100.0 µM,85% (active)
same,growth inhibition,[11]; at 1.2 µM,10% (inactive)
same,growth inhibition,[11]; at 3.7 µM,-2% (inactive)
same,growth inhibition,[11]; at 11.0 µM,8% (inactive)
same,growth inhibition,[11]; at 33.0 µM,28% (inactive)
same,growth inhibition,[11]; at 100.0 µM,98% (active)
same,growth inhibition,[12]; at 1.2 µM,-1% (inactive)
same,growth inhibition,[12]; at 3.7 µM,18% (inactive)
same,growth inhibition,[12]; at 11.0 µM,29% (inactive)
same,growth inhibition,[12]; at 33.0 µM,54% (inactive)
same,growth inhibition,[12]; at 100.0 µM,100% (active)
